# Measured values: PubChem BioAssay (NCI)
# This is part of a sample that, as a whole, favours compounds with a hit. Of some 83,000 tested, about 20% had one in any assay.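 Step 1: grow cells in 96-well plates. Step 2: add test compound at a single concentration. Step 3: incubate 48 h. Step 4: record percent growth.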 A number with no mark means an inactive call. Activity calls are given as the source filed them. The calls were made as follows: active = growth percent below 10; inactive = the rest.
# Tested on: HL-60(TB) leukemia
# Assay: NCI-60 one-dose screen, 48 h (100 = growth as untreated, 0 = no growth, -100 = all killed)
# Conditions: 10 µM unless noted
row,SMILES,growth
1,COc1cc2c(Oc3ccc4[nH]c(C)cc4c3F)ncnc2cc1OCCCN1CCCC1,102%
2,Cc1cc(N)cc(C)c1-c1c(Br)cc(N)cc1Br,10.4%
3,Cc1cnc(Nc2ccc(N3CCN(C)CC3)cc2)nc1Nc1ccc(Cl)c(NS(=O)(=O)C(C)(C)C)c1,-13.4% (active)
4,CC1(C)N=C(N)N=C(N)N1c1cccc(/C=C/C=C/c2cccc([N+](=O)[O-])c2)c1,12%
5,O=C(Nc1ccc(F)c(Cl)c1)Nc1ccc(Cl)c(Cl)c1,25%
6,COC(=O)N[C@@H](C)CNc1nccc(-c2cn(C(C)C)nc2-c2cc(Cl)cc(NS(C)(=O)=O)c2F)n1,26.6%
7,O=C(CCCCCCN1CC(=O)N2[C@@H](c3ccc(Cl)cc3)c3[nH]c4ccccc4c3C[C@H]2C1=O)NO,46.8%
8,O=c1c2cnn(-c3ccccc3)c2n2c(CN3CCOCC3)nnc2n1-c1ccccc1,102%
9,CN(C)c1ccc(/C=N/N=C(\C#N)[S][Sn]([Cl])([c]2ccccc2)[c]2ccccc2)cc1,0.861% (active)
10,Cc1nc2ccc(CN(C)c3ccc(C(=O)N[C@@H](CCC(=O)O)C(=O)O)s3)cc2c(=O)[nH]1,27.9%
11,CC(C)c1ccc(Cc2cnc(NC(=O)c3cc(Br)cs3)s2)cc1,-24% (active)
12,COc1ccc(-c2nc3c(c(-c4ccc(Cl)cc4)nn3-c3ccccc3)c(-c3ccc(O)cc3)c2C#N)cc1,22.7%
13,CC(C)CSc1nc(Nc2ccccc2)c(C#N)c(-c2ccc(F)cc2)n1,73.4%
